Laboratory results as given in PubChem BioAssay (NCI).
The panel holds about 83,000 compounds, 20% with a hit somewhere; the sample as a whole holds those more often.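 48-hour exposure, single concentration, 96-well plates; percent growth endpoint where 0 means no net growth. Active: below 10.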 A number with no mark means an inactive call. Activity calls are given as the source filed them.

Experiments:
Assay in all cases: NCI-60 one-dose screen, 48 h (100 = growth as untreated, 0 = no growth, -100 = all killed)
Details in all cases: 10 µM unless noted
[1] = test system: DU-145 prostate
[2] = test system: K-562 leukemia
[3] = test system: MALME-3M melanoma
[4] = test system: MDA-MB-231 breast
[5] = test system: RXF 393 renal
[6] = test system: SF-268 CNS
[7] = test system: SF-295 CNS
[8] = test system: SF-539 CNS
[9] = test system: UACC-257 melanoma
[10] = test system: M14 melanoma

SMILES: CCCCCCC/C=N/NC(=O)c1ccc(-n2cc(-c3ccccc3)nn2)cc1
- growth [1]: 96.1%
- growth [2]: 79.7%
- growth [3]: 78.1%
- growth [4]: 74.3%
- growth [5]: 83.5%
- growth [6]: 90.1%
- growth [7]: 87.8%
- growth [8]: 96.5%
- growth [9]: 100%
- growth [10]: 80.7%

SMILES: COc1cccc(/C=C/C(=O)/C=C(/C=C/c2cccc(OC)c2OC)OB(F)F)c1OC
- growth [1]: 55.7%
- growth [2]: 32.9%
- growth [3]: 32%
- growth [4]: 60.3%
- growth [5]: 102%
- growth [6]: 95.3%
- growth [7]: 103%
- growth [8]: 57.7%
- growth [9]: 28.6%
- growth [10]: 61.7%

SMILES: N#CSCc1cc(Cl)c(CSC#N)cc1Cl
- growth [1]: 59.7%
- growth [2]: 29.2%
- growth [3]: 58%
- growth [4]: 57.6%
- growth [5]: 34.3%
- growth [6]: 63.3%
- growth [7]: 97.5%
- growth [8]: 45.7%
- growth [9]: 103%
- growth [10]: 27.4%

SMILES: Cc1cc(N2CCOCC2)nc(N(CCCNc2ccnc3cc(Cl)ccc23)Cc2ccc3c(c2)OCO3)n1
- growth [1]: 20.3%
- growth [2]: -43.7% (active)
- growth [3]: -20.5% (active)
- growth [4]: -37.1% (active)
- growth [5]: -75.6% (active)
- growth [6]: 15%
- growth [7]: -69% (active)
- growth [8]: -75.4% (active)
- growth [9]: -31.5% (active)
- growth [10]: -61.1% (active)

SMILES: O=C(O)/C=C\C(=O)Nc1ccc2c(c1)Cc1cc(F)ccc1-2
- growth [1]: 111%
- growth [2]: 104%
- growth [3]: 98.9%
- growth [4]: 112%
- growth [5]: 114%
- growth [6]: 96%
- growth [7]: 96.4%
- growth [8]: 94.9%
- growth [9]: 115%
- growth [10]: 96.4%

SMILES: CCN(CC)CCOc1ccc(/C(=C(\C)Cc2ccc(OC)cc2)c2ccc(O)cc2)cc1
- growth [1]: 53.4%
- growth [2]: -56.7% (active)
- growth [3]: -76.7% (active)
- growth [4]: 24%
- growth [5]: 6.99% (active)
- growth [6]: 47.9%
- growth [7]: -25.3% (active)
- growth [8]: -50.8% (active)
- growth [9]: -62.9% (active)
- growth [10]: -77.3% (active)

SMILES: CCNCCNc1c(C)c(-c2ccc(C(F)(F)F)cc2)c(C#N)c2nc3ccccc3n12
- growth [1]: 99.1%
- growth [2]: 54.8%
- growth [3]: 109%
- growth [4]: 90.9%
- growth [5]: 90.4%
- growth [6]: 80.8%
- growth [7]: 91.4%
- growth [8]: 82.7%
- growth [9]: 79.6%
- growth [10]: 56.1%

SMILES: CNC(=O)c1cc(Oc2ccc3nc(NC(=O)Nc4ccc(F)cc4F)sc3c2)ccn1
- growth [1]: 65.7%
- growth [2]: 71.5%
- growth [3]: 46.2%
- growth [4]: 47.7%
- growth [5]: 42.3%
- growth [6]: 76.1%
- growth [7]: 76.7%
- growth [8]: 61.7%
- growth [9]: 74.3%
- growth [10]: 69.1%

SMILES: CC(=O)c1ccc(Nc2nccc(-c3ccc(Cl)cc3)n2)cc1
- growth [1]: 102%
- growth [2]: 83.9%
- growth [3]: 101%
- growth [4]: 101%
- growth [5]: 103%
- growth [6]: 93%
- growth [7]: 101%
- growth [8]: 92.3%
- growth [9]: 106%
- growth [10]: 101%

SMILES: NCCCCCNc1noc(Cc2c[nH]c3cc(Br)ccc23)n1
- growth [1]: 2.36% (active)
- growth [2]: 14.3%
- growth [3]: 13.5%
- growth [4]: 51.2%
- growth [5]: -11.5% (active)
- growth [6]: 54.1%
- growth [7]: 7.26% (active)
- growth [8]: -23% (active)
- growth [9]: 54.8%
- growth [10]: -26.3% (active)

SMILES: COc1ccc(S(=O)(=O)Oc2ccc(-c3sc4cc(OS(=O)(=O)c5ccc(OC)cc5)ccc4c3C(=O)c3ccc(OCCN4CCCCC4)cc3)cc2)cc1
- growth [1]: 107%
- growth [2]: 103%
- growth [3]: 92.3%
- growth [4]: 108%
- growth [5]: 110%
- growth [6]: 102%
- growth [7]: 93.2%
- growth [8]: 95.2%
- growth [9]: 93%
- growth [10]: 105%

SMILES: Fc1ccc(/C=C/c2cc(/C=C/c3ccc(F)cc3)n(-c3cc(F)cc(F)c3)n2)cc1
- growth [1]: 99.9%
- growth [2]: 66.4%
- growth [3]: 98.1%
- growth [4]: 101%
- growth [5]: 112%
- growth [6]: 102%
- growth [7]: 93.5%
- growth [8]: 103%
- growth [9]: 106%
- growth [10]: 87.7%

SMILES: Nc1ncc(-c2ccc3ncnc(N4CCc5cc(F)c(Cl)cc54)c3c2)cn1
- growth [1]: 33.4%
- growth [2]: 61.4%
- growth [3]: 53.6%
- growth [4]: 30%
- growth [5]: 1.88% (active)
- growth [6]: 39.8%
- growth [7]: 56.2%
- growth [8]: 48.5%
- growth [9]: 67.6%
- growth [10]: 61.1%

SMILES: COc1ccc(C2=NN(C=O)C(c3ccc(Oc4nc5c(c(=O)n(C)c(=O)n5C)n4C)c(OC)c3)C2)cc1 (stereo not given)
- growth [1]: 60.9%
- growth [2]: 89.9%
- growth [3]: 102%
- growth [4]: 77.6%
- growth [5]: 110%
- growth [6]: 57.8%
- growth [7]: 75.5%
- growth [8]: 110%
- growth [9]: -10.3% (active)
- growth [10]: 68.9%

SMILES: CN1CCN(Cc2ccc(NC(=O)c3cncc(C#Cc4c(N)ncc5c(F)cccc45)c3)cc2C(F)(F)F)CC1
- growth [1]: -90.3% (active)
- growth [2]: -66.9% (active)
- growth [3]: -74.3% (active)
- growth [4]: -89.6% (active)
- growth [5]: -91.5% (active)
- growth [6]: -63.6% (active)
- growth [7]: -70.6% (active)
- growth [8]: -95.4% (active)
- growth [9]: -73% (active)
- growth [10]: -66% (active)

SMILES: C=CN(C(=O)N1CCN(c2cc3c(cc2F)c(=O)c(C(=O)O)cn3C2CC2)CC1)c1nc(-c2ccc(C)cc2)cs1
- growth [1]: 24.7%
- growth [2]: 18.5%
- growth [3]: 48.2%
- growth [4]: 21.5%
- growth [5]: 6.69% (active)
- growth [6]: 26.3%
- growth [7]: -5.02% (active)
- growth [8]: 20.2%
- growth [9]: 54.2%
- growth [10]: 31.4%

SMILES: COc1ccc(C(=O)C2OC3=C(C(=O)CC(C)(C)C3)C2c2cccc(Oc3ccccc3)c2)cc1 (stereo not given)
- growth [1]: 102%
- growth [2]: 87.2%
- growth [3]: 112%
- growth [4]: 87.5%
- growth [5]: 101%
- growth [6]: 92.5%
- growth [7]: 97.1%
- growth [8]: 94.5%
- growth [9]: 91%
- growth [10]: 98.7%

SMILES: Cc1ccc(S(=O)(=O)c2nc(-c3ccccc3)oc2S(C)=O)cc1 (stereo not given)
- growth [1]: 47.3%
- growth [2]: -31.1% (active)
- growth [3]: -76.8% (active)
- growth [4]: 4.23% (active)
- growth [5]: -33.4% (active)
- growth [6]: 55.9%
- growth [7]: 84.3%
- growth [8]: -22% (active)
- growth [9]: 46.5%
- growth [10]: -80.6% (active)

SMILES: COc1ccc(/C=C/C(=O)c2ccc(-n3cc(CN4CCN(c5cc6c(cc5F)c(=O)c(C(=O)O)cn6C5CC5)CC4)nn3)cc2)cc1
- growth [1]: 83.2%
- growth [2]: 42.6%
- growth [3]: 66.2%
- growth [4]: 67.2%
- growth [5]: 64.2%
- growth [6]: 56%
- growth [7]: 94.9%
- growth [8]: 50.8%
- growth [9]: 78.7%
- growth [10]: 59%

SMILES: O=C(OCc1ccc2c(Br)cc(Br)c(O)c2n1)N1CCN(C(=O)c2cc3ccccc3[nH]2)CC1
- growth [1]: 48.9%
- growth [2]: 21.7%
- growth [3]: 51.5%
- growth [4]: 46.3%
- growth [5]: 41%
- growth [6]: 31.6%
- growth [7]: 21.3%
- growth [8]: 47.9%
- growth [9]: 31.5%
- growth [10]: 30%

SMILES: C/C=C(/C)C(=O)O[C@@H]1CC(C)(C)CC2C34OC(=O)[C@@]21CC[C@@]3(C)[C@]1(C)CCC2C(C)(C)C(=O)CC[C@]2(C)C1C[C@@H]4O (stereo not given in full)
- growth [1]: 77.9%
- growth [2]: 28.8%
- growth [3]: 85%
- growth [4]: 58.4%
- growth [5]: 76%
- growth [6]: 73.4%
- growth [7]: 78.4%
- growth [8]: 52.1%
- growth [9]: 64.6%
- growth [10]: 52.4%

SMILES: C#CC(F)(F)[C@]1(O)CCC2C3CCC4=CC(=O)CCC4=C3[C@@H](c3ccc(N(C)C)cc3)C[C@@]21C (stereo not given in full)
- growth [1]: 104%
- growth [2]: 85.9%
- growth [3]: 103%
- growth [4]: 84.7%
- growth [5]: 98.1%
- growth [6]: 95.9%
- growth [7]: 86.2%
- growth [8]: 82.7%
- growth [9]: 80.9%
- growth [10]: 86.1%

SMILES: C#CCOc1cccc(Nc2ncnc3c(NC(=O)CCl)cccc23)c1
- growth [1]: 58.9%
- growth [2]: -21.7% (active)
- growth [3]: -74.7% (active)
- growth [4]: -25.6% (active)
- growth [5]: 56.2%
- growth [6]: 3.94% (active)
- growth [7]: 95.6%
- growth [8]: -91.3% (active)
- growth [9]: 56.9%
- growth [10]: 5.19% (active)

SMILES: CC(=O)OCCOc1cc(Cl)c(Cl)cc1Cl
- growth [1]: 105%
- growth [2]: 102%
- growth [3]: 114%
- growth [4]: 94.3%
- growth [5]: 102%
- growth [6]: 99.4%
- growth [7]: 95%
- growth [8]: 107%
- growth [9]: 102%
- growth [10]: 103%

SMILES: CCOC(=O)C#Cc1c(CC(=O)OCC)nnn1[C@H]1O[C@@H](CO)[C@@H]2OC(C)(C)O[C@@H]21
- growth [1]: 94.5%
- growth [2]: 10.3%
- growth [3]: 26.6%
- growth [4]: 105%
- growth [5]: 3.65% (active)
- growth [6]: 105%
- growth [7]: 97.4%
- growth [8]: 75.3%
- growth [9]: 62.8%
- growth [10]: 58.3%

SMILES: C#CCOc1cccc(-c2ncnc3cc(NC(=O)CCl)ccc23)c1
- growth [1]: 13.9%
- growth [2]: 2.03% (active)
- growth [3]: -78.8% (active)
- growth [4]: -36.4% (active)
- growth [5]: -87.9% (active)
- growth [6]: -42.2% (active)
- growth [7]: 34.4%
- growth [8]: -43.9% (active)
- growth [9]: 42.8%
- growth [10]: -52.3% (active)
